Assay results taken from ChEMBL document CHEMBL2218924, “A broad activity screen in support of a chemogenomic map for kinase signalling research and drug discovery” (Biochem J, 2013).

Biological target: T1, Activin receptor type-1B (Homo sapiens) (UniProt P36896)
T1 sequence (whole entry): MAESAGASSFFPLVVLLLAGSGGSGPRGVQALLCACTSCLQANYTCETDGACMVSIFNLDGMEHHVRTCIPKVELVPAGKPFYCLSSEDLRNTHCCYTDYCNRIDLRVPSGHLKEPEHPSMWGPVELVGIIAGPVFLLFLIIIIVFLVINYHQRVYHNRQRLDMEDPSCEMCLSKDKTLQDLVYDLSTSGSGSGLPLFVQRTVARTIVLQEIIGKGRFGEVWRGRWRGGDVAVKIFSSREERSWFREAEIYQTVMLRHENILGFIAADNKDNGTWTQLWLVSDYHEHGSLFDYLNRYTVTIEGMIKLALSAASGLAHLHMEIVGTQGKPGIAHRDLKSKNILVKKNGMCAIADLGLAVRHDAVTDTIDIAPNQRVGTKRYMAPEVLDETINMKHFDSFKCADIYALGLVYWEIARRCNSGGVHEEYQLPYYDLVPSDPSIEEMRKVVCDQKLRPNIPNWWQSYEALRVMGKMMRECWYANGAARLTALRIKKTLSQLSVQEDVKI
Conditions: at 10 µM

| Compound | residual activity [%] |
| --- | --- |
| O=C1Nc2ccc(Br)cc2/C1=C\c1cc2c([nH]1)CCCC2 | 101 |
| C[C@@H](N)[C@H]1CC[C@H](C(=O)Nc2ccncc2)CC1 | 63 |
| c1ccc(-c2n[nH]c3c2oc2ccccc23)cc1 | 99 |
| Cc1nc(-c2ccccc2)c(-c2ccncc2)o1 | 88 |
| Cc1cc(Nc2nc(-c3ccccc3)nc3ccccc23)n[nH]1 | 76 |
| COc1cc2ncnc(Nc3ccc(O)c(Br)c3)c2cc1OC | 85 |
| COc1cccc(-c2cc(=O)c3ccccc3o2)c1N | 108 |
| Oc1n[nH]c2nnc(-c3c(-c4ccccc4)nn4ccccc34)cc12 | 115 |
| CN(C)CCCn1cc(C2=C(c3c[nH]c4ccccc34)C(=O)NC2=O)c2ccccc21 | 76 |
| CO[C@@H]1[C@H](N(C)C(=O)c2ccccc2)C[C@H]2O[C@]1(C)n1c3ccccc3c3c4c(c5c6ccccc6n2c5c31)C(=O)NC4 | 102 |
| COc1ccc(S(=O)(=O)N(CCO)c2ccccc2CN(C)C/C=C/c2ccc(Cl)cc2)cc1 | 102 |
| O=C1NC(=O)c2c1c1c3ccccc3[nH]c1c1[nH]c3cc(Br)ccc3c21 | 99 |
| COc1cc2ncnc(Nc3ccc(NC(=O)c4ccccc4)cc3)c2cc1OC | 105 |
| NC(=O)c1ccc2[nH]c(-c3ccc(Oc4ccc(Cl)cc4)cc3)nc2c1 | 97 |
| O=Nc1c(-c2c(O)[nH]c3ccccc23)[nH]c2ccccc12 | 72 |
| CC(=O)c1ccc(N2CCOCC2)cc1O | 106 |
| COc1ccc(OC)c2c(=S)c3ccccc3[nH]c12 | 117 |
| c1ccc2c(-c3ccncc3)c[nH]c2c1 | 110 |
| Nc1ccc2ncnc(NCCc3ccc(Oc4ccccc4)cc3)c2c1 | 103 |
| CO[C@H]1C[C@@H]2CC[C@@H](C)[C@@](O)(O2)C(=O)C(=O)N2CCCC[C@H]2C(=O)O[C@H]([C@H](C)C[C@@H]2CC[C@@H](O)[C@H](OC)C2)CC(=O)[C@H](C)/C=C(\C)[C@@H](O)[C@@H](OC)C(=O)[C@H](C)C[C@H](C)/C=C/C=C/C=C/1C | 110 |
| O=C1Nc2cc(Br)ccc2/C1=C1/Nc2ccccc2/C1=N\O | 96 |
| Cc1cncc2cccc(S(=O)(=O)N3CCCN(C(=O)CN)C[C@H]3C)c12 | 86 |
| O=[N+]([O-])c1ccc(-c2nc(-c3ccc(F)cc3)c(-c3ccncc3)[nH]2)cc1 | 35 |
| CCOc1cc2ncnc(Nc3cccc(Br)c3)c2cc1OCC | 91 |
| COc1ccc(C(=O)Nc2sc3c(c2C(N)=O)CCCC3)cc1OC | 83 |
| N#Cc1cnc2cnc(NCc3cccnc3)cc2c1Nc1ccc(F)c(Cl)c1 | 92 |
| O=C1c2ccccc2-[n+]2ccc3c([nH]c4ccccc43)c21 | 114 |
| Oc1ccc(Nc2nc(-c3ccc(Cl)cc3)cs2)cc1 | 110 |
| CC(=O)O/N=C1\C(=C2\C(=O)Nc3cc(Br)ccc32)Nc2ccccc21 | 119 |
| CC(C)n1cnc2c(NCc3ccccc3)nc(NCCCO)nc21 | 111 |

Biological target: AMP-activated protein kinase (AMPK) alpha-1/beta-1/gamma-1 (Homo sapiens) (UniProt P54619+Q9Y478+Q13131)
Conditions: at 1 µM

Sequence of AMP-activated protein kinase (AMPK) alpha-1/beta-1/gamma-1 (Homo sapiens) (P54619 whole entry): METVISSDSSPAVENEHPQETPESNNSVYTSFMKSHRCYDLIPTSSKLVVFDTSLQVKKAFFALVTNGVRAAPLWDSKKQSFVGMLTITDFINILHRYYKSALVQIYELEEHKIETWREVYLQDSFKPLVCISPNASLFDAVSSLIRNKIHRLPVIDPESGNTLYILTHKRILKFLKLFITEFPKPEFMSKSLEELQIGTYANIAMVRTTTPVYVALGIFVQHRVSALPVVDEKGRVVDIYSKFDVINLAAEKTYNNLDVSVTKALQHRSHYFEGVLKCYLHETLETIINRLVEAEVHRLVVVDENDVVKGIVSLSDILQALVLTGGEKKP
Sequence of AMP-activated protein kinase (AMPK) alpha-1/beta-1/gamma-1 (Homo sapiens) (Q13131 whole entry partner): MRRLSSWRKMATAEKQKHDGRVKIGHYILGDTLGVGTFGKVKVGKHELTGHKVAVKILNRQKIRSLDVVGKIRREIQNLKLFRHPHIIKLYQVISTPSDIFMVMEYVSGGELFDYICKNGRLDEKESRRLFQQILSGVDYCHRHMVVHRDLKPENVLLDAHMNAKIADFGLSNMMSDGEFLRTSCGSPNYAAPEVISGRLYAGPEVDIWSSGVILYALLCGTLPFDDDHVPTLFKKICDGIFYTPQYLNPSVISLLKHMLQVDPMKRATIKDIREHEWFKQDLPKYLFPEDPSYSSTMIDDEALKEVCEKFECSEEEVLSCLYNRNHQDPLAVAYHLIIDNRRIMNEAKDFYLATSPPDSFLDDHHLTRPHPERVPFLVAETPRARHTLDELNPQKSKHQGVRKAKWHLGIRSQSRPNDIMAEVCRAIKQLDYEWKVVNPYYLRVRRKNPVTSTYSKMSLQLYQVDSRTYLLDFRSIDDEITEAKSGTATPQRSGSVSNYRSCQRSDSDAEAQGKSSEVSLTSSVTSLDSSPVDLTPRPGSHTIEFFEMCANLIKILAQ
Sequence of AMP-activated protein kinase (AMPK) alpha-1/beta-1/gamma-1 (Homo sapiens) (Q9Y478 2-270 partner limits assumed): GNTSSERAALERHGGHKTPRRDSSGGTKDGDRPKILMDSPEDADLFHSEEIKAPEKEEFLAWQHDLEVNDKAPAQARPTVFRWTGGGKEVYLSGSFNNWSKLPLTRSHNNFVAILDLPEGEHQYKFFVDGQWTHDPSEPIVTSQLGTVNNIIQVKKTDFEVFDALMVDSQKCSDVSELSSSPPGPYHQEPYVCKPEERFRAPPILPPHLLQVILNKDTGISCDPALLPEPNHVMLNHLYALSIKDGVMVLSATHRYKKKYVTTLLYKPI

| Compound | residual activity [%] |
| --- | --- |
| O=C1Nc2ccc(Br)cc2/C1=C\c1cc2c([nH]1)CCCC2 | 76 |
| C[C@@H](N)[C@H]1CC[C@H](C(=O)Nc2ccncc2)CC1 | 98 |
| c1ccc(-c2n[nH]c3c2oc2ccccc23)cc1 | 89 |
| COc1cc2ncc(-c3ccccc3)nc2cc1OC | 86 |
| Cc1nc(-c2ccccc2)c(-c2ccncc2)o1 | 105 |
| Cc1cc(Nc2nc(-c3ccccc3)nc3ccccc23)n[nH]1 | 15 |
| CCN(CC)C(=O)c1ccc(Nc2nc(OCC3CCCCC3)c3nc[nH]c3n2)cc1 | 35 |
| COc1cc2ncnc(Nc3ccc(O)c(Br)c3)c2cc1OC | 82 |
| COc1cccc(-c2cc(=O)c3ccccc3o2)c1N | 101 |
| Oc1n[nH]c2nnc(-c3c(-c4ccccc4)nn4ccccc34)cc12 | 86 |
| Cc1cc2ncc(-c3ccccc3)nc2cc1C | 105 |
| CN(C)CCCn1cc(C2=C(c3c[nH]c4ccccc34)C(=O)NC2=O)c2ccccc21 | 44 |
| CO[C@@H]1[C@H](N(C)C(=O)c2ccccc2)C[C@H]2O[C@]1(C)n1c3ccccc3c3c4c(c5c6ccccc6n2c5c31)C(=O)NC4 | 10 |
| COc1ccc(S(=O)(=O)N(CCO)c2ccccc2CN(C)C/C=C/c2ccc(Cl)cc2)cc1 | 104 |
| O=C1NC(=O)c2c1c1c3ccccc3[nH]c1c1[nH]c3cc(Br)ccc3c21 | 84 |
| NC(=O)c1ccc2[nH]c(-c3ccc(Oc4ccc(Cl)cc4)cc3)nc2c1 | 72 |
| O=Nc1c(-c2c(O)[nH]c3ccccc23)[nH]c2ccccc12 | 2 |

| Compound | residual activity [%] |
| --- | --- |
| CC(=O)c1ccc(N2CCOCC2)cc1O | 102 |
| COc1ccc(OC)c2c(=S)c3ccccc3[nH]c12 | 90 |
| O=C1Nc2ccccc2/C1=C1/Nc2ccccc2/C1=N\OCCC(O)CO (centres undefined) | 4 |
| c1ccc2c(-c3ccncc3)c[nH]c2c1 | 93 |
| Nc1ccc2ncnc(NCCc3ccc(Oc4ccccc4)cc3)c2c1 | 51 |
| CO[C@H]1C[C@@H]2CC[C@@H](C)[C@@](O)(O2)C(=O)C(=O)N2CCCC[C@H]2C(=O)O[C@H]([C@H](C)C[C@@H]2CC[C@@H](O)[C@H](OC)C2)CC(=O)[C@H](C)/C=C(\C)[C@@H](O)[C@@H](OC)C(=O)[C@H](C)C[C@H](C)/C=C/C=C/C=C/1C | 79 |
| N#CC(C#N)=C(N)/C(C#N)=C/c1ccc(O)cc1 | 92 |
| O=C1Nc2cc(Br)ccc2/C1=C1/Nc2ccccc2/C1=N\O | 2 |
| Cc1cncc2cccc(S(=O)(=O)N3CCCN(C(=O)CN)C[C@H]3C)c12 | 98 |
| O=[N+]([O-])c1ccc(-c2nc(-c3ccc(F)cc3)c(-c3ccncc3)[nH]2)cc1 | 97 |
| CCOc1cc2ncnc(Nc3cccc(Br)c3)c2cc1OCC | 84 |
| COc1ccc(C(=O)Nc2sc3c(c2C(N)=O)CCCC3)cc1OC | 90 |
| N#Cc1cnc2cnc(NCc3cccnc3)cc2c1Nc1ccc(F)c(Cl)c1 | -2 |
| O=C1c2ccccc2-[n+]2ccc3c([nH]c4ccccc43)c21 | 95 |
| Oc1ccc(Nc2nc(-c3ccc(Cl)cc3)cs2)cc1 | 105 |
| CC(=O)O/N=C1\C(=C2\C(=O)Nc3cc(Br)ccc32)Nc2ccccc21 | 60 |
| CC(C)n1cnc2c(NCc3ccccc3)nc(NCCCO)nc21 | 88 |
